Out of some 87,000 compounds screened, about 540 (0.62%) were called active. The rule behind the calls is not given here. The list comes from a sample in which actives are over-represented; it also holds similar structures and randomly drawn compounds. Results with a measured potency or affinity are listed apart.

This experiment can be described thus: MT1-MMP gene expression reporter suppression – cell-based, luciferase reporter, luminescence (AID 618).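 Note: actives suppress MT1-MMP promoter-driven transcription so potencies describe inhibitors.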 The following applies: MT1-MMP promoter luciferase reporter cells.
As to `NS(=O)(=O)c1ccc(NS(=O)(=O)c2cccs2)cc1`, the molecule was classed as inactive.

On to `O=C1N(Cc2ccccc2F)c2ccccc2C12OCCCO2`, for which the molecule was classed as inactive.

As for `COc1ccc(NC(=O)NC(C)(C(F)(F)F)C(F)(F)F)cc1`, the molecule was called inactive.

For `COc1ccc(-c2c/c(=N\c3nc(-c4ccccc4)c(C)s3)c3ccccc3o2)cc1O`, the molecule was called active.

With `N#CC1(Nc2ccccc2)C(=O)Nc2ccccc21` (configuration not stated), the call was inactive.

Regarding `N#CCc1nc2n(n1)Cc1ccccc1-2`, the outcome was inactive.

For the molecule `COc1ccccc1NC(=O)C1C2CCCCC21` (configuration not stated), the molecule was classed as inactive.

Regarding `CCOc1ccc(C2Oc3nc(SC)nnc3-c3ccccc3N2C(C)=O)cc1OC` (configuration not stated), the molecule was called inactive.

`CCc1ccc(OCc2nc(-c3ccccn3)no2)c(Br)c1`: the outcome was active.

Turning to `CCOC(=O)CON1C(=O)c2ccccc2C1=O`, the result was inactive.

Regarding `COC(=O)C(C)Sc1ncnc2c1nnn2-c1ccc(F)cc1` (configuration not stated), the molecule was called inactive.

As to `Cc1cc(C)n(CCO)c(=O)n1`, the molecule was classed as inactive.

In the case of `Oc1ccc(CN2CCc3ccccc3C2)c2cccnc12`, the molecule was classed as inactive.

As to `Cc1nnc(NC(=O)CSc2nccn2-c2cccc(C)c2C)s1`, the outcome was active.

With `CCC(C)NC(=O)Nc1ccc2c(c1)N(C)C(=O)c1ccccc1S2` (configuration not stated), the result was inactive.

Turning to `CC(C)CNC(=O)CSc1ccc(Cl)cc1`, the molecule was called inactive.

On to `COCCn1c(N)c(S(=O)(=O)c2cccs2)c2nc3ccccc3nc21`, for which the result was inactive.

Consider `COc1ccc(-n2nnnc2S(=O)(=O)CC(=O)N2CCCCC2)cc1`, for which the call was active.

In the case of `CCOc1cccc2cc(-c3cn4cc(C)ccc4n3)c(=O)oc12`, the molecule was classed as active.

`O=C1c2ccccc2NC(c2ccc(Cl)cc2Cl)N1Cc1ccccc1` (configuration not stated): the outcome was inactive.

As for `O=C(CC1CCS(=O)(=O)C1)NC1CCCCC1` (configuration not stated), the outcome was inactive.

On to `CCOc1c(S(=O)(=O)N2CCCC2)ccc(Cl)c1Cl`, for which the molecule was classed as inactive.

For `CC(=O)Nc1ccc(SCC(=O)c2cc(C)n(C)c2C)cc1`, the molecule was called inactive.

As to `Cc1cc(NC(=O)c2ccccc2F)n(-c2nc3ccccc3[nH]2)n1`, the result was inactive.

Regarding `CCOc1ccc2nc(NC(=O)c3cnc(C)cn3)sc2c1`, the outcome was inactive.

Consider `O=C(Nc1ccc(N2CCOCC2)cc1)Nc1cnsn1`, for which the outcome was inactive.

Regarding `O=C(CCl)Nc1cc(-c2ccccc2)nn1-c1ccccc1`, the call was active.

As to `O=C(NCc1ccc2c(c1)OCO2)c1c[nH]c2ccc(S(=O)(=O)N3CCOCC3)cc2c1=O`, the result was inactive.

As to `CCC(SCC(=O)OC)C(=O)Nc1nnc(C(C)C)s1` (configuration not stated), the outcome was inactive.

Turning to `O=C(Nc1ccc2c(c1)OCO2)N1CCN(S(=O)(=O)c2ccc(Cl)cc2)CC1`, the molecule was called inactive.

For the molecule `Cc1ccc2nc3n(c(=O)c2c1)CCCCC3`, the call was inactive.

Regarding `c1ccc2c(c1)c1c3n2CCNC3CCC1` (configuration not stated), the molecule was called inactive.

With `CCOCCOC(=O)CCSc1n[nH]c(=O)[nH]c1=O`, the outcome was inactive.

As for `O=c1cc(-c2ccccc2)[nH]c2ccccc12`, the outcome was inactive.

For the molecule `CCOC(=O)C1C(=O)NC(N2CCN(Cc3ccccc3)CC2)=NC1c1ccccc1` (configuration not stated), the outcome was inactive.

In the case of `COC(=O)CNC(=O)[C@@]1(C)C=C[C@@H](Cc2ccccc2)N1C(C)=O`, the call was inactive.

For `C=CCn1c(C)cc(C(=O)CSc2nc3ccccc3c(=O)[nH]2)c1C`, the molecule was called inactive.

Take `CC1CCN(C(=S)c2ccc3c(c2)OCO3)CC1`: the call was inactive.

Turning to `CCc1ccc(OCCNC(=O)c2ccc(S(=O)(=O)N(C)C)cc2)cc1`, the outcome was inactive.

With `CCCCNc1ncnc2c1cnn2-c1ccccc1`, the outcome was inactive.

In the case of `Cc1ccc(NC(=O)CS(=O)CC(=O)N(c2ccc(C)cc2)C(C)C(=O)NC2CCCCC2)cc1` (configuration not stated), the outcome was inactive.

Turning to `N=c1cc(C2(O)CCCCC2)n2c(nc3ccccc32)s1`, the molecule was classed as active.

`COc1cccc(C(=O)Nc2ccc(C(=O)O)cc2)c1`: the outcome was inactive.

Consider `Cc1cccc2cc3c(N)c(C(=O)N4CCOCC4)sc3nc12`, for which the call was inactive.

Take `Nc1ccc2oc(-c3cccc(Br)c3)nc2c1`: the molecule was classed as inactive.

For the molecule `O=C(Nc1ccc(-c2nc3ccccc3o2)cc1)C1CCCO1` (configuration not stated), the outcome was active.

On to `CCCNC(=O)NC(C)C12CC3CC(CC(C3)C1)C2` (configuration not stated), for which the call was inactive.

In the case of `CN=c1scc(C)n1/N=C/c1ccc(O)cc1O`, the outcome was active.

For the molecule `Cc1nc(Cl)sc1C(=O)O`, the molecule was classed as inactive.

`COc1cccc(N2CCN(c3ncnc4c3[nH]c3ccccc34)CC2C)c1` (configuration not stated): the call was inactive.

Turning to `COCCOC(=O)c1[nH]c2c(c1C)C(=O)CC(c1ccc(F)cc1)C2` (configuration not stated), the molecule was called inactive.

For the molecule `O=C(CN1C(=O)c2ccccc2S1(=O)=O)Nc1cccnc1`, the result was inactive.

Consider `COc1ccc2c(c1)C(C)=CC(C)(C)N2C(=O)CN1C(=O)CCC1=O`, for which the molecule was classed as inactive.

With `O=C(CSc1nc2ccccc2c(=O)n1NC(=O)Cc1ccccc1)NCc1ccco1`, the outcome was inactive.

For `CCCC(=O)Nc1c(-c2cccs2)c(=O)c2ccccc2n1CC`, the result was inactive.

With `COc1cc2nc(C)sc2cc1SC`, the molecule was classed as inactive.

For the molecule `CCC(C)(C)n1nnnc1C(c1cc2ccc(OC)cc2[nH]c1=O)N1CCc2ccccc21` (configuration not stated), the molecule was called inactive.

Turning to `CCSc1nnc(-c2ccc(Cl)cc2Cl)o1`, the call was inactive.

Turning to `COC(=O)c1ccccc1NC(=O)CN1CCC(NC(=O)c2ccccc2C)CC1`, the outcome was inactive.

Regarding `O=C(CNC(=O)c1ccc(Br)o1)Nc1cccc(-c2cnc3ccccc3n2)c1`, the result was inactive.

On to `CCn1c(C)nc2cc(S(=O)(=O)N3CCCC3)ccc21`, for which the call was inactive.

Consider `CC1(C)CC(=O)C2=C(C1)Nc1ccccc1NC2c1cccnc1` (configuration not stated), for which the call was inactive.

On to `COc1ccc(NC(=O)CN(C2CCCCC2)S(C)(=O)=O)cc1OC`, for which the result was inactive.

In the case of `O=C(O)c1ccccc1COc1ccccc1Cl`, the call was inactive.

With `CCOc1ccc(OCc2ccc(C(=O)Nc3cccc(C)n3)o2)cc1`, the result was inactive.

For `c1ccc(C2=Nc3ccccc3OC2)cc1`, the molecule was called inactive.

Consider `COc1ccc(-n2c(Cc3cc(=O)[nH]c(=O)[nH]3)nnc2SCC(=O)N2CCCC2)cc1`, for which the result was inactive.

Consider `CCOCCOC(=O)c1[nH]c2c(c1C)C(=O)CC(c1ccc(N(C)C)cc1)C2` (configuration not stated), for which the outcome was inactive.

For the molecule `CC(=O)c1c(C(C)=O)c(C)n(-c2nc(-c3ccc(Br)cc3)c(C)s2)c1C`, the result was inactive.

Consider `COC(=O)[C@@H]1C[C@H]2CC[C@H](O)C[C@H]2N1Cc1ccc(-c2ccccc2)cc1`, for which the result was active.

Take `CC(=NCCCn1ccnc1)C1=C(O)c2ccccc2C1=O`: the molecule was called inactive.

In the case of `CN(C(=O)c1ccno1)c1nnc(-c2cnccn2)s1`, the outcome was inactive.

These data come from PubChem BioAssay AID618 (Sanford-Burnham Center for Chemical Genomics, 2007).
